In the supplement of paper PMC7156485:
Where “and” joins values, the source holds several entries; their conditions need not be identical. Identical values can stand only once.

test system: TDF; test: cell number relative to DMSO (% of DMSO); higher = more cells (less growth inhibition / toxicity); conditions: concentration: 10 µM; 24 h
Method in brief: (§1)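 In 384-well plates holding 800 HCC1569 or TDF cells per well in RPMI with 10% FBS, compounds were tested at 10 µM for 24 h at 37 °C in triplicate. Fixation used 3.7% formaldehyde. Staining used a rabbit anti-H1.0 antibody with an AlexaFluor 647 secondary, plus DAPI. Each value, H1.0 nuclear intensity or cell number, is a median of replicates shown as percent of the plate control, and HCC1569 values were smoothed for positional effects.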
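Wherever H1.0 immunofluorescence intensity relative to DMSO is given: TDF is a line of transformed human dermal fibroblasts of mesenchymal origin.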
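Wherever cell number relative to DMSO is given: TDF denotes transformed human dermal fibroblasts of mesenchymal origin.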

Structure (SMILES)	cell number
COC1=CC2C3Cc4ccc(OC)c(O)c4C2(CCN3C)CC1=O (centres undefined) [Sinomenine]	95.5
CC1OC(=O)C2CC3CCCCC3C(C=CC3CCCC(C)N3C)C12 (single isomer, unassigned; (+)) [(+)-Himbacine]	112
O=C1NC(=O)c2c1c1c3ccccc3n3c1c1c2c2ccccc2n1C1CCC3O1	74.9 and 76.9
Cl.NCCc1ccc(O)cc1 [4-Hydroxyphenethylamine hydrochloride]	100
CCCn1c(=O)c2[nH]c(C3CCCC3)nc2n(CCCOC(=O)c2ccc(S(=O)(=O)F)cc2)c1=O	110
C[N+]1(C)C2CCC1CC(OC(=O)c1c[nH]c3ccccc13)C2.[I-] (centres undefined) [3-Tropanylindole-3-carboxylate methiodide]	106
CCCCCN(C)CCC(O)(P(=O)([O-])O)P(=O)(O)O.[Na+]	105
CCOC(=O)c1ncn2c1C1CCCN1C(=O)c1cc(OC)ccc1-2 (centres undefined)	108
CCN1CC2(COC)CCC(O)C34C5CC6C(OC)CC(O)(C(CC23)C14)C5C6OC(C)=O (centres undefined) [Condelphine]	105

test system: TDF; test: H1.0 immunofluorescence intensity relative to DMSO (% of DMSO); higher = stronger H1.0 induction, active = 120 or more; conditions: concentration: 10 µM; 24 h
Method in brief: as §1

Structure (SMILES)	H1.0 immunofluorescence intensity
CC(C)C1C(=O)OC2CCN3CC=C(COC(=O)C(C)(O)C1(C)O)C23 (centres undefined) [Trichodesmine]	93.2 (inactive)
CC(O)(CS(=O)(=O)c1ccc(F)cc1)C(=O)Nc1ccc(C#N)c(C(F)(F)F)c1 (centres undefined) [Bicalutamide]	94.6 (inactive)
Br.CC(Cc1ccc(O)cc1)NCC(O)c1cc(O)cc(O)c1 (centres undefined) [Fenoterol hydrobromide]	88.3 (inactive)
NC(Cn1oc(=O)[nH]c1=O)C(=O)O (single isomer, unassigned; (+)) [(+)-Quisqualic acid]	93.9 (inactive)
COc1ccc2c(c1OC)C(=O)OC2C1c2cc3c(cc2CCN1C)OCO3 (single isomer, unassigned; (+)) [(+)-Hydrastine]	96.4 (inactive)
CNc1ccc2oc(CC3OC4(CCC3C)OC(C(C)C(=O)c3ccc[nH]3)C(C)CC4C)nc2c1C(=O)O (centres undefined) [Calcimycin]	180 (active)
CCC=CCC(C=CC=CCC=CCC=CCCCC(=O)O)OO (centres undefined)	92.7 (inactive)
Cl.Cl.Clc1ccc(N2CC3CCC(C2)N3)nn1	90.8 (inactive)
Nc1ncnc2c1ncn2C1OC(COP(=O)(O)CP(=O)(O)OP(=O)([O-])[O-])C(O)C1O.[Li+].[Li+] (stereo not drawn) [alpha,beta-Methylene adenosine 5'-triphosphate dilithium]	87.9 (inactive)
Cc1cc2c(C(C)C)c(O)c(O)c(C=O)c2c(O)c1-c1c(C)cc2c(C(C)C)c(O)c(O)c(C=O)c2c1O [Gossypol]	92.2 (inactive)
C#C[C@]1(O)CC[C@H]2[C@@H]3CC[C@H]4Cc5nc6nc7ccccc7n6cc5C[C@]4(C)[C@H]3CC[C@@]21C	99 (inactive)
COC(=O)c1cc2c(cn1)[nH]c1ccccc12 [Methyl beta-carboline-3-carboxylate]	90.1 (inactive)
COC1C(O)C(C)OC(OC2CCC3(C=O)C(CCC4C3CCC3(C)C(C5=CC(=O)OC5)CCC43O)C2)C1O (centres undefined) [Peruvoside]	107 (inactive)
CCN1CC2(C)CCC(OC)C34C5CC6CCC(O)(C5C(=O)O6)C(C(O)C23)C14 (centres undefined) [Heteratisine]	96.1 (inactive)
C[N+](C)(C)CC#CCOC(=O)Nc1cccc(Cl)c1.[Cl-]	94.4 (inactive)
COCC1OC(=O)c2coc3c2C1(C)C1=C(C3=O)C2CCC(=O)C2(C)CC1OC(C)=O (centres undefined) [Wortmannin]	90.9 (inactive)
CNCCc1c[nH]c2ccc(O)cc12.O=C(O)C(=O)O [N-omega-Methyl-5-hydroxytryptamine oxalate salt]	91 (inactive)
Br.CCCN(CCC)CCc1ccc(O)c(O)c1 [Dipropyldopamine hydrobromide]	90.8 (inactive)
Cl.Cl.c1ccc(CCCN2CCN(CCOC(c3ccccc3)c3ccccc3)CC2)cc1	103 (inactive)
CN1CC(C(=O)NC2(C)OC3(O)C4CCCN4C(=O)C(Cc4ccccc4)N3C2=O)CC2c3cccc4[nH]cc(c34)CC21.CS(=O)(=O)O (centres undefined) [Dihydroergotamine methanesulfonate]	90.1 (inactive)
